# Measurements: ChEMBL document CHEMBL4513216, “Probing the Open Global Health Chemical Diversity Library for Multistage-Active Starting Points for Next-Generation Antimalarials” (ACS Infect Dis, 2020)
# Among all 69,000 compounds or so, about 8,600 (12%) showed an effect of 50% or more. The entries come from a sample that favours strong results as a whole.
# Tested on: Plasmodium berghei
# Test: Screen against P. berghei liver stage (PbLuc), transformed with Luciferase, at 10uM
# Type: functional, HepG2
# Conditions: tested at 10 uM
row,Compound,INHIBITION
1,CC(C)CC(c1nc(-c2cnn(C)c2)no1)N1CCCCC1=O (stereo not drawn),38.7%
2,CCN(Cc1ccc(OC)c(F)c1)Cc1nc2c(cnn2C)c(=O)[nH]1,11.6%
3,O=C1C[C@H]2[C@@H](CCN2C(=O)c2ccoc2)N1CCN1CCOCC1,-6.23%
4,CN(Cc1noc(C2CC2)n1)C1CCN(CCc2cccs2)C1 (stereo not drawn),43.2%
5,Cc1ncc2c(n1)CN(CC(O)COc1ccc(C#N)cc1)CC2 (stereo not drawn),-78%
6,CCn1nc(C)cc1S(=O)(=O)N1CCC2(CCCN(C(C)C)C2=O)C1 (stereo not drawn),58.6%
7,COc1cccc2c1ccn2CCNC(=O)CCNc1ncccn1,38.5%
8,Cc1cc(C(=O)N2CCC3(CCNCC3)CC2)c2cccc(C)c2n1,18.4%
9,CCn1cnnc1CNC(=O)c1cc(Cl)ccc1OC,-9.98%
10,O=C(NCc1cn2c(n1)CN(Cc1nccs1)CC2)C1CCC1,11.4%
11,O=C(c1ccc(Cl)cc1)N1CC2(CCNC2)OCc2ccccc21 (stereo not drawn),39.1%
12,O=C(NCc1ccco1)[C@@H]1CC[C@@H]2[C@@H](CCN2CC2CC2)O1,12.3%
13,Cc1cc(CN2CCC(CNS(=O)(=O)c3ccccc3Cl)CC2)c(C)o1,30.7%
14,FC(F)(F)COc1ccc(CSCc2ccon2)cn1,24%
15,O=C(C1CCCOC1)N1CCN(CC(F)(F)F)c2ccccc21 (stereo not drawn),11.3%
16,Cc1noc(C)c1-c1n[nH]c2c1CN(S(=O)(=O)c1cccs1)CC2,61.8%
17,c1cc(COC[C@@H]2CCC[C@@]23CNCCO3)ccn1,68.2%
18,O=C(Nc1cnn(-c2ccccc2Cl)c1)NC1CCC(O)CC1 (stereo not drawn),-66.7%
19,CN(Cc1ccccc1F)Cc1cc2c(cc1Br)OCCO2,76.2%

row,Compound,INHIBITION
1,Cc1nnc(N2C[C@H](Oc3ccccn3)[C@H]3OCCC[C@H]32)s1,-10.3%
2,Cc1ccc(CNC(c2cccc(F)c2)c2nccn2C)o1 (stereo not drawn),24.2%
3,Cc1n[nH]cc1CNCc1ccnc(OCC(F)(F)F)c1,28.5%
4,CCN1C(=O)CCC12CCC(NC(=O)c1cnccn1)CC2 (stereo not drawn),-43%
5,Cc1nn(C)c(C)c1CCC(=O)NCc1cccnc1OC1CCCC1,56.6%
6,COc1ccccc1OCCC(=O)NC1CCc2nc(C)cn2C1 (stereo not drawn),34.6%
7,Cc1cccc(Nc2ccc(C3CCN(Cc4ncc[nH]4)CC3)nc2)n1,36%
8,CC(C)N1CCC2(CC1)NC(=O)c1cc(Br)ccc1-n1nnnc12,58.2%
9,O=C1[C@@H]2CCN(Cc3ccccn3)C[C@@H]2OCCN1c1ccccc1,10.1%
10,O=C(Cn1ccc2ccc(Cl)cc21)NCc1ccc(C(=O)O)cc1,-6.42%
11,CC(C)CC(O)C1CCN(C(=O)c2coc(CN3CCOCC3)c2)CC1 (stereo not drawn),16.7%
12,COc1cc(F)ccc1C(C(=O)O)N(C)Cc1ccon1 (stereo not drawn),-66.4%
13,COCCN1CCC(CNC(=O)c2cc(C)cc(C)c2)C1 (stereo not drawn),58.3%
14,Cc1cnn(CC2CCCCN2Cc2nc(C)c3ccccc3n2)c1 (stereo not drawn),36.1%
15,NC(=O)C(NC(=O)CCc1ccc(Cl)s1)c1ccccc1 (stereo not drawn),-19.7%
16,CN(C)CC1CSCCCN1C(=O)c1cccc(C(F)(F)F)c1 (stereo not drawn),4.35%
17,CCc1cc(=O)n(CC(=O)N2CCC(C)CC2)c(-c2ccccc2)n1,57.3%
18,CNC(=O)c1cccnc1NCCOc1ccccc1,-81.6%
19,CC(C)CN(C)c1ccc(C(=O)N2CCCC2c2cnn(C)c2)cn1 (stereo not drawn),52.1%
